# IL-1B inflam inh = qHTS for Inhibitors of Inflammasome Signaling: IL-1-beta AlphaLISA Primary Screen | AID 743279, 2014 | 360,000 compounds, 4.7% hits | THP-1 LPS/ATP IL-1B secretion, AlphaLISA, 16 h; hits give low values | activity change, % at 57.5 µM; in the data active means activity change below about -50%; inconclusive means mostly about -30% to -49%
#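 THP-1 cells pretreated 1 hr with compounds (up to 57.5 uM final), then stimulated with LPS (250 ng/mL final) plus ATP (1.25 mM final); secreted IL-1B measured by AlphaLISA after 16 hr, decreased signal indicating inhibition.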
# TGFb inhibitor = qHTS for Inhibitors of TGF-b; HepG2 CAGA-GFP TGF-b/SMAD3 reporter, GFP fluorescence, 18 h; TGF-beta stimulated, 500 pg/mL final; Potency, µM (doses to about 46.1 µM), actives largely listed as inhibitors; 410,000 compounds, 1.2% hits; AID 588855, 2011; further: nearly all actives have a fitted effect of over 65% in size
#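 HEPG2 CAGA-GFP cells (1000/well, DMEM with 1% FBS) were pre-incubated 2 h at 37 degrees C, given compound by pin tool, then stimulated with TGF-beta at 500 pg/mL final for 18 h before per-cell GFP fluorescence imaging.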
# HT1080NT lethal = qHTS for induction of synthetic lethality in tumor cells producing 2HG: qHTS for the HT-1080-NT fibrosarcoma cell line; HT-1080-NT fibrosarcoma viability, CellTiter-Glo ATP luminescence, 48 h; Potency, µM (top dose mostly 46.1 µM), hits mostly cytotoxic; 360,000 compounds, 1.6% hits; AID 686970, 2013;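 further: NT is the 2HG producing partner of a matched IDH1 knockdown line; nearly all actives have a fitted effect of over 55% in size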
#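 Read-out is CellTiter-Glo luminescence after 10 minutes at room temperature, following 48 hours' compound treatment of HT-1080-NT cells (750 cells/well, RPMI, 5% FBS, 37 degrees C).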
# Giardia killer = Small Molecules that selectively kill Giardia lamblia: qHTS; AID 540267, 2011; activity change, % at 7.66 µM, hits read low; 340,000 compounds, 0.15% hits; Giardia lamblia trophozoite viability; in the data active means activity change below about -80%; inconclusive means between about -30% and that limit;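 further: parasites exposed to compound for two days anaerobically before the ATP read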
#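 Giardia lamblia trophozoites (100 cells/well) were incubated with compounds for 48 h at 37 deg C under anaerobic conditions. Viability was read as ATP content by one-step luminescence after 15-30 min at room temperature.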
# HT1080 IDH1KD tx = qHTS for induction of synthetic lethality in tumor cells producing 2HG: qHTS for the HT-1080-IDH1KD cell line; 360,000 compounds, 2% hits; Potency, µM (doses to about 46.1 µM), most hits filed as cytotoxic; HT-1080 IDH1 knockdown viability, ATP luminescence, 48 h
#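 CellTiter-Glo luminescence after 48 h compound exposure at 37 degrees C of IDH1-knockdown HT-1080 cells in 5% FBS RPMI. %Activity scaled between DMSO wells and cell-free media wells, with curves fitted and assigned curve classes.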
# HepG2 tox = qHTS for Inhibitors of TGF-b: Cytotox Counterscreen; HepG2 CAGA-GFP viability, ATP luminescence, 18 h; Potency, µM (highest dose often 46.1 µM), most hits filed as cytotoxic; 410,000 compounds, 0.76% hits; AID 588856, 2011
#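 HepG2 CAGA-GFP cells (1000/well, DMEM with 1% FBS) received compound, then TGF-beta at 500 pg/mL final, and were incubated 18 hours at 37 degrees C. Viability was read by CellTiter-Glo luminescence. Media-only wells were set as complete cell-killing and DMSO as no toxicity.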
# A number is an active result; - = inactive; ? = inconclusive; . = not tested or not shown; [ ] = another dose, or the depositor's remark. A selection: hits, their analogues and other compounds. The true share with any hit is near 6.5%. Unless noted, the call rests on the fitted dose curve; in most records, active means well fitted curve in the direction sought with a large enough effect; inconclusive means small, poorly fitted or top-dose-only effect, or another doubt; inactive means no such curve, though single readings can be large; an effect the other way counts as inactive or inconclusive.
SMILES,IL-1B inflam inh,TGFb inhibitor,HT1080NT lethal,Giardia killer,HT1080 IDH1KD tx,HepG2 tox
N#CC1c2ccccc2-c2ccccc2N1C(=O)c1ccccc1 (stereo not given),-,-,?,.,9.2µM,-
Cc1sc2nc(C3CC3)nc(N3CCN(C(=O)c4ccccc4F)CC3)c2c1C,-,?,-,-,?,-
COc1ccc(-n2nc([N+](=O)[O-])c(=NCCCN3CCCC3=O)n2O)cc1,-,?,-,-85,-,-
CCOc1cccc(CN2CCC(n3nccc3NC(=O)c3ccc4c(c3)OCO4)CC2)c1,-,-,-,-,-,-
CCN(C[C@H]1N[C@@](CC)(C(=O)OC)[C@H]2C(=O)N(Cc3ccccc3)C(=O)[C@@H]12)C(=O)Nc1ccc(C)cc1,-,-,-,-,-,-
COc1ccc(C(=O)c2coc(-c3ccccc3C(=O)O)c2C(=O)O)cc1,-,-,-,-,-,-
COC(=O)CSC1=C(C#N)C(c2ccc(C)o2)CC(=O)N1 (stereo not given),-,-,?,-,7.31µM,-
O=C(Cn1c(=O)n(-c2ccccc2)c(=O)c2oc3ccccc3c21)Nc1ccccc1,-,-,-,-,-,-
Cc1onc(-c2c(Cl)cccc2Cl)c1C(=O)NCCc1ccc(S(N)(=O)=O)cc1,-,-,-,-,-,-
Cc1ccc2c(=O)c(C(=O)NCc3cccs3)c[nH]c2c1,-,-,-,-,-,-
COc1ccc(-n2nnnc2C2CCN(S(=O)(=O)c3ccc(C(C)(C)C)cc3)CC2)cc1,.,?,.,.,.,-
O=S1(=O)Nc2c(ccc3cccnc23)-c2ccccc21,-100,1.3µM,0.56µM,-,0.32µM,-
CC(=O)N1CCN(c2ccccc2NC(=O)c2ccc3ccccc3c2)CC1,?,-,-,-,-,-
C=CCC1(CC=C)CCCN1C(=O)Cn1nnnc1CN(C)C(C)C,-,-,-,-,-,-
COc1ccc(NC(=O)C2CCN(S(=O)(=O)c3ccc4c(c3)CC(C)N4C(C)=O)CC2)cc1OC (stereo not given),-,-,-,-,-,-
Cc1ccc(NC(=O)CSc2nc(=O)n(CCN3CCOCC3)c3c2CCC3)cc1Cl,.,?,.,.,.,-
O=C1NCCN1c1ncc([N+](=O)[O-])s1,-,-,-,-88.1,-,-
Cc1cc(C)c2nc3nc(C)c(C)cc3c(N)c2c1,-89,?,?,-,13µM,-
CC(C)CNC(=O)C1(C)CCCCCN1C(=O)c1cccnc1 (stereo not given),-,-,?,.,-,-
CC(C)C[C@H](N)c1nnc(S(=O)(=O)Cc2ccc(F)cc2)o1,-116.8,?,?,-,?,-
O=C(CSc1nc(-c2ccccc2Cl)ns1)NCc1ccco1,-,-,-,-,-,-
CCN1CCN(c2cc(N3CCc4ccccc4C3)c(F)cc2[N+](=O)[O-])CC1,-104,?,-,-,-,-
COc1ccc(CN(C)C(=O)CCl)cc1,-98,-,?,-,?,-
CN(CC(=O)Nc1ccc(Cl)cc1)CC(=O)Nc1cc(Cl)ccc1C#N,-84,?,?,-,-[9.24 µM],-
CC(=O)n1c(Cl)c(NC(=O)CCl)c2ccccc21,-101,?,5.6µM,-,7.1µM,-
SMILES,IL-1B inflam inh,TGFb inhibitor,HT1080NT lethal,Giardia killer,HT1080 IDH1KD tx,HepG2 tox
CC(=O)N1CCN(c2ccc(Nc3ncnc4c3oc3ccccc34)cc2)CC1,-81,-,-,-,?,-
Cc1ccc(/C=N/Nc2nncn2N)cc1,-,11.2µM,?,-,?,-
COc1ccc(C2c3[nH]c4ccccc4c3C[C@H]3C(=O)N(C4CCN(Cc5ccccc5)CC4)CC(=O)N23)cc1OC (stereo not given in full),-,?,?,-,-,-
CCOc1ccccc1C(=O)Nc1cc(=O)n(C)c(=O)n1C,-,-,-,-,-,-
CC(=O)Nc1c(Cl)cnn(-c2ccccc2)c1=O,?,-,-,-,-,-
O=S(=O)(c1ccc(Cl)cc1)N1CCC2(CC1)CO2,-57,-,-,-,-,-
O=C(Nc1cccc(NC(=O)c2cccc([N+](=O)[O-])c2)n1)c1cccc([N+](=O)[O-])c1,-,-,-,-,-,-
c1csc(CNc2ncnc3sccc23)c1,-,-,-,-,26µM,-
CCOC(=O)C1=C(Cc2ccc(F)cc2)C(=O)c2ccccc2C1=O,-71.1,-,17.8µM,-,10µM,-
O=C(NCCNC(=O)c1ccc(-c2ccc(Cl)c(Cl)c2)o1)c1cnccn1,-74,-,-,-,?,-
CCOC(=O)c1c(CN2CCOCC2)n(-c2ccccc2)c2cc(Br)c(OC)cc12,-,?,-,-,?,-
CN(C)CC(C)(C)CNC(=S)Nc1ccc(S(=O)(=O)N2CCOCC2)cc1,-,-,-,-,-,-
COc1ccc2nc(NC(=O)c3nc(S(=O)(=O)Cc4ccccc4)ncc3Cl)sc2c1,.,7.9µM,.,.,.,10µM
Cc1ccc(C(=O)/C=C/c2ccc3c(c2)OCO3)o1,-50,?,?,-,?,-
COc1ccc2c(=O)c(-c3ccccc3)coc2c1,-,-,-,-,-,-
CN1CCN(C2CCCCC2NS(=O)(=O)c2ccccc2)CC1 (stereo not given),-,-,-,-,-,-
CCOC(=O)c1c(C)[nH]c(C(=O)OCC(=O)c2ccc3c(c2)NC(=O)CO3)c1C,-,-,-,-,-,-
COc1ccc(OCC(=O)Nc2nnc(C)s2)cc1,-,-,-,-,-,-
COC(=O)CN(C#N)c1nc(NCc2ccccc2)nc(OC)n1,-67,-,-,-,-,-
CCCCCCCC[n+]1c(C)n(-c2ccccc2)c2ccc(NC(C)=O)cc21,-103,?,-,-,-,-
COc1ccc(-c2csc(CCN3N=C(C)CC3=O)n2)cc1,-53.0,?,-,-,-,-
O=C(NCCNC(=O)c1ccc(-c2cccc(Cl)c2)o1)c1cnccn1,-,-,-,.,-,-
CCN=C1S/C(=C\c2ccc(O)c(OCC)c2)C(=O)N1CC,-,-,-,-,-,-

# Bioassay records (PubChem)
